# Test results reported in the antibiotic and cytotoxicity screens of Wong et al. (2023).
# Hit rate of the full screen: of about 39,000 compounds, about 1,500 (3.8%) were called active. The full list was thinned out, with actives kept by preference.
# Test system: HSkMC (human skeletal muscle cells)
# Assay: cytotoxicity call (relative viability < 0.9)
# Details: 10 µM
row,SMILES,cytotoxicity call
1,C[C@@H]1CCCCO[C@H](CN(C)C)[C@@H](C)CN([C@H](C)CO)C(=O)c2cc(NS(=O)(=O)c3cn(C)cn3)ccc2O1,inactive
2,COc1ccc(NC(=O)Nc2ccc3c(c2)C(=O)N([C@@H](C)CO)C[C@H](C)[C@@H](CN(C)Cc2ccc(C(F)(F)F)cc2)OCCCC[C@H](C)O3)cc1,inactive
3,C[C@H](CO)N1C[C@H](C)[C@@H](CN(C)Cc2ccc(Oc3ccccc3)cc2)Oc2ccc(NC(=O)Nc3ccc(C(F)(F)F)cc3)cc2C1=O,active
4,C[C@@H]1CN([C@@H](C)CO)C(=O)Cc2cc(NC(=O)Nc3ccccc3)ccc2O[C@H]1CN(C)Cc1ccc(C(F)(F)F)cc1,active
5,Cc1ccc(S(=O)(=O)Nc2ccc3c(c2)C(=O)N([C@@H](C)CO)C[C@H](C)[C@@H](CN(C)Cc2ccc(-c4ccccc4)cc2)O3)cc1,inactive
6,CCC(=O)OC1(C(=O)CCl)C(C)CC2C3CCC4=CC(=O)C=CC4(C)C3(F)C(O)CC21C (stereo not given),inactive
7,COc1ccc(S(=O)(=O)Nc2ccc3c(c2)C(=O)N([C@@H](C)CO)C[C@@H](C)[C@@H](CN(C)C(=O)Nc2ccc(C(F)(F)F)cc2)OCCCC[C@@H](C)O3)cc1,inactive
8,COc1ccc(S(=O)(=O)Nc2cccc3c2O[C@H](CN(C)S(=O)(=O)c2ccc(C)cc2)[C@@H](C)CN([C@H](C)CO)C3=O)cc1,inactive
9,COc1ccc(NC(=O)N(C)C[C@@H]2Oc3ncc(C#CCN(C)C)cc3C(=O)N([C@H](C)CO)C[C@@H]2C)cc1,inactive
10,Cc1noc(C)c1S(=O)(=O)N(C)C[C@@H]1OCCCC[C@H](C)Oc2ccc(NC(=O)Nc3ccccc3)cc2C(=O)N([C@H](C)CO)C[C@H]1C,active
11,CNC[C@@H]1OCCCC[C@H](C)Oc2ccc(NS(=O)(=O)c3cn(C)cn3)cc2C(=O)N([C@@H](C)CO)C[C@H]1C,inactive
12,C[C@@H]1CN([C@@H](C)CO)C(=O)c2c(c3ccccc3n2C)-c2ccccc2CO[C@@H]1CN(C)Cc1cccc(C(F)(F)F)c1,active
13,COc1ccc(NC(=O)N(C)C[C@@H]2OCCCC[C@H](C)Oc3ccc(NC(=O)Nc4cccc5ccccc45)cc3C(=O)N([C@H](C)CO)C[C@@H]2C)cc1,inactive
14,Cc1ccc(S(=O)(=O)Nc2ccc3c(c2)CC(=O)N([C@@H](C)CO)C[C@H](C)[C@H](CN(C)Cc2ccc(Cl)c(Cl)c2)O3)cc1,active
15,C[C@H](CO)N1C[C@H](C)[C@@H](CN(C)S(=O)(=O)c2ccc(Cl)cc2)Oc2ccc(N(C)C)cc2C1=O,inactive
16,C[C@@H]1CCCCO[C@@H](CN(C)Cc2ccc(Cl)c(Cl)c2)[C@@H](C)CN([C@@H](C)CO)C(=O)c2cc(NC(=O)Nc3ccc4c(c3)OCO4)ccc2O1,active
17,C[C@@H]1CCCCO[C@H](CN(C)Cc2ccc(C(=O)O)cc2)[C@H](C)CN([C@@H](C)CO)C(=O)c2cc(NC(=O)c3ccccc3)ccc2O1,inactive
18,C[C@H]1CN([C@@H](C)CO)S(=O)(=O)c2ccc(C#Cc3ccncc3)cc2O[C@H]1CN(C)C(=O)Nc1ccc2c(c1)OCO2,inactive
19,C[C@@H]1CCCCO[C@@H](CN(C)C(=O)Nc2ccc(F)cc2)[C@@H](C)CN([C@@H](C)CO)C(=O)c2cc(NC(=O)Nc3ccc(F)cc3)ccc2O1,inactive
20,COc1ccc(NC(=O)N(C)C[C@H]2Oc3ccc(NC(=O)C4CC4)cc3C(=O)N([C@H](C)CO)C[C@H]2C)cc1,inactive
21,C[C@H](O)C#Cc1ccc2c(c1)O[C@@H](CN(C)C(=O)Nc1ccccc1)[C@@H](C)CN([C@H](C)CO)S2(=O)=O,inactive
22,CSc1ccc2c(c1)N(CCC1CCCCN1C)c1ccccc1S2.Cl (stereo not given),inactive
23,Cc1noc(C)c1NC(=O)N(C)C[C@H]1OCCCC[C@@H](C)Oc2ccc(NS(=O)(=O)c3cccs3)cc2C(=O)N([C@@H](C)CO)C[C@H]1C,inactive
24,C[C@@H]1CCCCO[C@H](CN(C)CC2CC2)[C@H](C)CN([C@@H](C)CO)C(=O)c2cc(NC(=O)Nc3cccc4ccccc34)ccc2O1,inactive

row,SMILES,cytotoxicity call
1,Cc1ccc(-c2ccc3c(c2)O[C@H](CN(C)C(=O)Nc2ccc(C(F)(F)F)cc2)[C@@H](C)CN([C@H](C)CO)S3(=O)=O)cc1,inactive
2,CN(C)CC(=O)N[C@@H]1CC[C@H](CC(=O)NCCN2CCCCC2)O[C@H]1CO,inactive
3,C=CCOC(=O)[C@H]1[C@@H]2C(=O)O[C@@H](c3ccccc3)[C@@H](c3ccccc3)N2[C@@H](c2ccc(OCCOC(=O)[C@H]3C[C@H]4C(=O)N[C@@H](Cc5ccccc5)C(=O)N4[C@H]3c3cccc(OCCO)c3)cc2)[C@]12C(=O)Nc1ccc(I)cc12,inactive
4,COCC(=O)N1C[C@@H](C)[C@H](OC)CN(C)C(=O)c2ccc(NC(=O)c3ccc(OC)cc3)cc2OC[C@H]1C,inactive
5,COc1ccc(S(=O)(=O)N(C)C[C@H]2Oc3ccc(NC(=O)CCCN(C)C)cc3CC(=O)N([C@H](C)CO)C[C@@H]2C)cc1,inactive
6,CC1CC2C3CC(F)C4=CC(=O)C=CC4(C)C3(F)C(O)CC2(C)C1(O)C(=O)COC(=O)C(C)(C)C (stereo not given),inactive
7,C[C@@H]1CN([C@@H](C)CO)C(=O)Cc2cc(NS(=O)(=O)c3ccc(F)cc3)ccc2O[C@H]1CN(C)Cc1ccc(Oc2ccccc2)cc1,inactive
8,O=C(C[C@@H]1CC=CC[C@H](NC(=O)OCC2c3ccccc3-c3ccccc32)C(=O)OC[C@H](Cc2ccccc2)NC1=O)N[C@@H](CO)Cc1ccccc1,inactive
9,C[C@H]1CN([C@@H](C)CO)C(=O)c2cccc(NC(=O)Nc3ccc4c(c3)OCO4)c2O[C@@H]1CN(C)Cc1ccc(C(F)(F)F)cc1,inactive
10,COc1ccc(S(=O)(=O)Nc2ccc3c(c2)C(=O)N([C@@H](C)CO)C[C@@H](C)[C@H](CN(C)Cc2ccc(-c4ccccc4)cc2)O3)cc1,active
11,C[C@H](CO)N1C[C@H](C)[C@@H](CN(C)Cc2ccc(C(=O)O)cc2)OCCCC[C@H](C)Oc2ccc(NC(=O)CCC(F)(F)F)cc2C1=O,inactive
12,C[C@@H]1CN([C@H](C)CO)C(=O)c2cc(NC(=O)Nc3cccc4ccccc34)ccc2O[C@H]1CN(C)C(=O)Nc1cccc2ccccc12,inactive
13,C[C@H](CO)N1C[C@H](C)[C@H](CN(C)Cc2ccc(C(F)(F)F)cc2)Oc2ccc(NC(=O)Nc3ccc(C(F)(F)F)cc3)cc2C1=O,active
14,Cc1ccc(S(=O)(=O)Nc2ccc3c(c2)CC(=O)N([C@@H](C)CO)C[C@@H](C)[C@H](CN(C)C(=O)Nc2ccc(C(F)(F)F)cc2)O3)cc1,inactive
15,Cc1cccc(Oc2ccc(NC(=O)C3CCC(C)CC3)cc2)c1 (stereo not given),inactive
16,C/C=C/C(=O)N1CCC=CC1=O,inactive
17,C[C@@H]1CN([C@H](C)CO)C(=O)c2cc(NS(=O)(=O)c3ccc(Cl)cc3)ccc2O[C@@H](C)CCCCO[C@@H]1CN(C)C(=O)Cc1ccccc1,inactive
18,C[C@@H]1CN([C@H](C)CO)C(=O)Cc2cc(NC(=O)Cc3ccccc3)ccc2O[C@H]1CN(C)C(=O)Nc1cccc2ccccc12,inactive
19,C[C@H](CO)N1C[C@H](C)[C@H](CN(C)Cc2ccc(-c3ccccc3)cc2)Oc2ccc(NS(=O)(=O)c3ccccc3)cc2C1=O,inactive
20,C[C@@H]1CN([C@H](C)CO)C(=O)Cc2cc(NS(=O)(=O)c3ccccc3)ccc2O[C@@H]1CN(C)Cc1ccc(C(=O)O)cc1,inactive
21,C[C@@H]1CN([C@@H](C)CO)C(=O)Cc2cc(NC(=O)Cn3cnnn3)ccc2O[C@@H]1CN(C)C(=O)Nc1cccc2ccccc12,inactive
22,NCC1(c2cccs2)CCCC1,inactive
23,C=CC[C@@H](CC(=O)N(CCO)Cc1ccccc1)C(=O)N[C@H](COC(=O)[C@@H](CC=C)CC(=O)OC(C)(C)C)Cc1c[nH]c2ccccc12,inactive
24,Clc1ccc(/C=N/Cc2ccc(-c3cccs3)s2)cc1,inactive

row,SMILES,cytotoxicity call
1,C[C@H]1CN([C@@H](C)CO)C(=O)c2c(c3ccccc3n2C)-c2ccccc2CO[C@@H]1CN(C)C(=O)c1cc(Cl)cc(Cl)c1,inactive
2,C[C@@H]1CN([C@@H](C)CO)C(=O)c2cc(NS(=O)(=O)c3ccc(F)cc3)ccc2O[C@@H]1CN(C)Cc1ccc(Oc2ccccc2)cc1,active
3,COc1ccc(NC(=O)Nc2cccc3c2O[C@H](CN(C)Cc2ccc(C(F)(F)F)cc2)[C@@H](C)CN([C@@H](C)CO)C3=O)cc1,inactive
4,C[C@H]1CN([C@@H](C)CO)C(=O)c2cc(C#Cc3ccccc3)cnc2O[C@H]1CN(C)C(=O)CCN1CCCCC1,inactive
5,Cc1noc(C)c1S(=O)(=O)Nc1ccc2c(c1)CC(=O)N([C@H](C)CO)C[C@@H](C)[C@H](CN(C)S(=O)(=O)c1cccs1)O2,inactive
6,C[C@@H]1CCCCO[C@H](CN(C)Cc2ccc(C(=O)O)cc2)[C@@H](C)CN([C@@H](C)CO)C(=O)c2cc(NC(=O)Nc3cccc4ccccc34)ccc2O1,inactive
7,CCS(=O)(=O)NCC[C@H]1CC[C@H](NC(=O)C2CC2)[C@@H](CO)O1,inactive
8,C=CCC[C@H](Cc1ccc(F)cc1)C(=O)O[C@H](CNC(=O)[C@@H](CC=C)CC(=O)N[C@H](CO)Cc1ccccc1)c1ccccc1,active
9,CCCCn1c(-c2ccccc2)nc(-c2ccccc2)c1CN(Cc1ccc2c(c1)OCO2)Cc1ccc2c(c1)OCO2,inactive
10,C[C@H]1CN([C@@H](C)CO)C(=O)c2cc(C#Cc3ccccn3)cnc2O[C@H]1CN(C)C(=O)CCN1CCCCC1,inactive
11,C[C@H](CO)N1C[C@H](C)[C@@H](CN(C)S(=O)(=O)c2cccs2)Oc2ccc(NS(=O)(=O)c3ccc(F)cc3)cc2C1=O,inactive
12,C[C@H]1CN([C@@H](C)CO)C(=O)Cc2cc(NC(=O)c3ccncc3)ccc2O[C@@H]1CN(C)S(=O)(=O)c1cn(C)cn1,inactive
13,C[C@H]1CN([C@@H](C)CO)C(=O)c2c(c3ccccc3n2C)-c2ccccc2CO[C@@H]1CN(C)C(=O)Nc1cccc(C(F)(F)F)c1,inactive
14,COc1ccccc1CN(C)C[C@H]1OCc2ccccc2-c2c(n(C)c3ccccc23)C(=O)N([C@H](C)CO)C[C@H]1C,inactive
15,C[C@@H]1CN([C@H](C)CO)C(=O)Cc2cc(NC(=O)Nc3ccc(C(F)(F)F)cc3)ccc2O[C@H]1CN(C)Cc1ccncc1,inactive
16,C[C@@H]1CN([C@@H](C)CO)C(=O)c2cc(NS(C)(=O)=O)ccc2O[C@@H]1CN(C)S(=O)(=O)c1ccccc1,inactive
17,C[C@H]1CN([C@@H](C)CO)C(=O)Cc2cc(NS(=O)(=O)c3ccccc3)ccc2O[C@H]1CN(C)Cc1ccc(Cl)c(Cl)c1,inactive
18,C[C@@H]1CN([C@@H](C)CO)C(=O)Cc2cc(NC(=O)Nc3ccc(C(F)(F)F)cc3)ccc2O[C@@H]1CN(C)Cc1ccc(-c2ccccc2)cc1,active
19,C[C@H](CO)N1C[C@H](C)[C@@H](CN(C)Cc2ccc(Cl)c(Cl)c2)OCCCC[C@H](C)Oc2ccc(NS(=O)(=O)c3ccccc3)cc2C1=O,inactive
20,O=C(O[C@H]1[C@H](O)[C@@H](CO)O[C@H](c2c(O)cc(O)c(C(=O)c3ccc(O)cc3)c2O)[C@H]1OC(=O)c1cc(O)c(O)c(O)c1)c1cc(O)c(O)c(O)c1,inactive
21,Cc1noc(C)c1S(=O)(=O)Nc1ccc2c(c1)CC(=O)N([C@@H](C)CO)C[C@H](C)[C@@H](CN(C)Cc1ccc(-c3ccccc3)cc1)O2,inactive
22,C[C@@H]1CN([C@@H](C)CO)C(=O)c2cc(NC(=O)Nc3ccc(F)cc3)ccc2O[C@H]1CN(C)Cc1ccc(C(F)(F)F)cc1,active
